A short description of the assay: blood-stage malaria parasite viability loss – strain 3D7, DAPI fluorescence, 100 nL, primary screen (AID 1184).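 Also: parasites grown inside human red blood cells in medium with human serum.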 Particulars: P. falciparum 3D7 growth, 3 d, higher = more signal.
`C=C(C(=O)CC[C@@H](OC(=O)c1ccccc1-c1ccccc1C(=O)O)c1ccc(OCCO)cc1)C(C)C` displayed a z-score of -2.12.
In the case of `O=C(c1ccccc1)N1Cc2ccccc2C[C@@]2(N=C(c3ccc(OCCCO)cc3)O[C@H]2c2ccccc2)C1=O` it was -1.92; in that of `CC(C)C[C@@H]1NC(=O)[C@@H]2C[C@H](C(=O)NCCCCCNC(=O)CS)[C@H](c3ccc(O)cc3)N2C1=O`, -1.13; in that of `COC(=O)c1ccc(OC)c(/C=C\CC(OC(=O)c2ccncc2)c2ccccc2)c1` (stereo unspecified), -1.33.
With `COC(=O)C(CC#Cc1ccc2c(c1)[C@]1(C(=O)N2)[C@H](C(N)=O)[C@H]2C(=O)O[C@H](c3ccccc3)[C@H](c3ccccc3)N2[C@@H]1c1ccccc1OCCO)C(=O)OC` the figure was -2.08; with `C=CCNC(=O)[C@H]1[C@@H]2C(=O)O[C@@H](c3ccccc3)[C@@H](c3ccccc3)N2[C@@H](c2ccc(O)cc2)[C@]12C(=O)Nc1ccc(C#CCC(C(=O)OC)C(=O)OC)cc12`, -0.214; with `C#CCN(C(=O)OC(C)(C)C)[C@H](CO)c1ccccc1`, -0.333.
With `COCCCNC(=O)[C@@]1(Cc2ccccc2I)c2ccccc2C(=O)N(C2CCCCC2)[C@H]1c1ccc(CO)cc1` the figure was -1.99; with `COC(=O)[C@@]1(Cc2ccc(F)cc2)[C@H]2c3cc(C(=O)N4CCCC4)n(CCSCCO)c3C[C@H]2CN1C(=O)c1ccccc1`, -1.41.
On to `COC(=O)[C@]1(Cc2ccccc2N=[N+]=[N-])N=C(c2ccc(OCCCO)cc2)O[C@@H]1c1ccccc1CN=[N+]=[N-]`, for which the z-score was -1.96.
With `COc1cccc(C)c1NC(=O)O[C@H]1[C@H](OC(=O)Nc2ccccc2)[C@@H](OC(=O)Nc2ccccc2)[C@@H](OC)O[C@@H]1CO` the figure was -2.57; with `[N-]=[N+]=NCc1ccccc1C[C@@]1(C(=O)NCCN2CCOCC2)N=C(c2ccc(OCCCO)cc2)O[C@@H]1c1ccccc1`, -2.11; with `C=CC[C@H](O)c1ccc(O)c(F)c1`, -0.418.
With `Cc1ccc(S(=O)(=O)N2[C@@H](c3ccccc3)C(C(=O)O)=CC[C@H]2c2ccc(F)cc2)cc1` the figure was -0.204.
With `C=CCNC(=O)[C@H]1[C@@H]2C(=O)O[C@@H](c3ccccc3)[C@@H](c3ccccc3)N2[C@@H](c2ccc(O)cc2)[C@]12C(=O)N(C(=O)OCCOC)c1ccc(C#Cc3ccc(OC)cc3)cc12` the figure was -0.812; with `CC(C)(C)OC(=O)CC[C@]1(C(=O)N2CCOCC2)COC(c2ccc(OCCCO)cc2)=N1`, 0.33.
Compound `C=CCNC(=O)[C@@H]1[C@H]2C(=O)O[C@H](c3ccccc3)[C@H](c3ccccc3)N2[C@H](c2ccc(O)cc2)[C@@]12C(=O)Nc1ccc(C#CC3=CCCCC3)cc12` gave a z-score of 0.155.
With `CCOC(=O)C[C@H]1[C@H](OC(=O)Cc2ccc3c(c2)OCO3)[C@@H](NC(=O)CC(C)C)c2cc(OCCCO)ccc2N1C(=O)c1ccc2ccccc2n1` the figure was -2.04; with `COc1cc2c(cc1OC)CN(C(=O)[C@@H]1[C@H]3C(=O)O[C@H](c4ccccc4)[C@H](c4ccccc4)N3[C@H](c3ccc(O)cc3)[C@@]13C(=O)Nc1ccc(C#CC4=CCCCC4)cc13)CC2`, -0.75.
Compound `CCOC(=O)C1=CCC(c2ccncc2)N(S(=O)(=O)c2ccc(C)cc2)C1` (stereo unspecified) registered a z-score of -0.886.
With `C=CCC(OC(C)=O)[C@@H]1[C@@H](N(Cc2cccc3ccccc23)C(=O)c2ccc(C)cc2)c2cc(OCCCO)ccc2N1C(=O)Cc1ccc2ccccc2c1` (stereo partly specified) the figure was -0.145; with `COc1ccc(NN2C(C(O)c3ccc(F)cc3)C=CC3C(=O)N(C4CCCCC4)C(=O)C32)cc1` (stereo unspecified), -0.517; with `CCCCCN1CC=CC23O[C@@H]4/C=C\CCCOC(=O)C4[C@H]2C(=O)N(CCO)[C@@H]3C1=O` (stereo partly specified), -1.31.
With `O=C1NC(=O)C2C1C=CC(C(O)c1ccc(F)cc1)N2Nc1ccc(Cl)cc1Cl` (stereo unspecified) the figure was -0.525; with `COC(=O)[C@@]1(Cc2ccc(F)cc2)[C@H]2c3cc(C(=O)N4CCCC4)n(Cc4ccc(C(F)(F)F)nc4)c3C[C@H]2CN1C(=O)c1ccccc1`, -0.532; with `CC[C@@H](O[Si](C#C[Si](C(C)C)(C(C)C)C(C)C)(C(C)C)C(C)C)c1cn([C@H](CO)Cc2ccccc2)nn1`, -0.348.
In the case of `[N-]=[N+]=NCc1ccccc1C[C@]1(C(=O)N2CCCCC2)COC(c2ccc(OCCCO)cc2)=N1` it was -2.29.
`C=C(C(=O)CC[C@H](OC(=O)c1ccccc1-c1ccccc1C(=O)O)c1ccc(OCCO)cc1)C(C)C` yielded a z-score of -2.71.
In the case of `COCCOC(=O)N1C(=O)[C@@]2(c3cc(C#CCCO)ccc31)[C@H](c1ccc(O)cc1)N1[C@H](c3ccccc3)[C@H](c3ccccc3)OC(=O)[C@H]1[C@@H]2C(=O)NC[C@H](O)c1ccccc1` it was 0.0019.
With `CCCCC(=C=CC[C@@H](O)c1ccccc1OCCO)C[C@@H](O)c1ccccn1` the figure was -1.48; with `COC(=O)[C@]1(Cc2ccccc2CN=[N+]=[N-])N=C(c2ccc(OCCCO)cc2)O[C@@H]1c1ccccc1N=[N+]=[N-]`, -2.04; with `O=C1O[C@H](c2ccccc2)[C@H](c2ccccc2)N2[C@H]1[C@@H](C(=O)O)[C@]1(C(=O)Nc3ccccc31)[C@H]2c1ccc(OCCO)cc1`, -0.443.
In the case of `CC(C)C[C@@H]1NC(=O)[C@H]2C[C@@H](C(=O)O)[C@@H](c3cccc(OCCO)c3)N2C1=O` it was -0.404; in that of `O=C1C[C@@](C(=O)NCC(F)(F)F)(c2ccc([N+](=O)[O-])cc2)[C@@H](c2ccc(CO)cc2I)N1CC12CC3CC(CC(C3)C1)C2`, -1.23.
For `CCCC=C(CCC)[C@@H](NC(=O)c1ccc(C(=O)OC)cc1)c1ccc(C(=O)OC)cc1`, the z-score is -0.685.
The compound `CC1(C)OB(/C=C\CC(OC(=O)c2ccncc2)c2ccccc2)OC1(C)C` (stereo unspecified) yielded a z-score of 0.78.

These data come from PubChem BioAssay.
